Bioassay records as filed in PubChem BioAssay.
Rows were chosen to be rich in hits. Some 1.7% of all compounds tested hit in one or more screens of this group.
PTHR1 agonist – agonists of human PTHR1 parathyroid hormone receptor; Q03431; HEK293 GP2 PTHR1 cells, GloSensor cAMP luminescence, 1 h; Potency, µM (doses to about 115 µM), inactives show top-dose activation, actives largely listed as activators; 410,000 tested, 0.075% active; further: potency means the concentration at half of the fitted maximal effect; nearly all actives have a fitted effect of over 55% in size
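HEK-293-derived GP2 cells expressing PTHR1 and a GloSensor cAMP reporter, 3,000/well, plated overnight, given luciferin plus IBMX (each 0.5 mM as added) for 1 h at 37 °C, then compound for 1 h at 37 °C. Luminescence was read after 15 min at room temperature.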
GLP1R cytotox – cytotoxic in the GLP-1 receptor inverse agonist counter-screen; HEK293 cAMP-luciferase reporter cells, luminescence, 24 h; Potency, µM (highest dose often 38.3 µM), for inactives: at the top dose activity change, negative = inhibition, actives largely listed as inhibitors; 410,000 tested, 0.13% active;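 further: loss of luciferase light is scored as toxicity; potency means the concentration at half of the fitted maximal effect; on the % scale 0 is the no-effect control and ±100 the full control effect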
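1536-well qHTS counterscreen of the MLSMR; 200 cells/uL, 12 h pre-incubation, 23 nL cpd, 24 h at 37 deg C 5% CO2, luciferase detection reagent, 12 min RT, luminescence. Inhibition = undesired.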
GLP1R ag – GLP-1 receptor (human) agonism; P43220; HEK293 GLP-1R CRE-luciferase, luminescence, 4-6 h; cells express a hypersensitive GLP-1R form; Potency, µM (series often up to 45.6 µM), without a hit: at the top dose activation, hits mostly activators; 380,000 tested, 0.007% active; AID 624172; further: potency means the concentration at half of the fitted maximal effect; % of control where 0% means no effect
Target sequence (P43220 whole entry, looked up): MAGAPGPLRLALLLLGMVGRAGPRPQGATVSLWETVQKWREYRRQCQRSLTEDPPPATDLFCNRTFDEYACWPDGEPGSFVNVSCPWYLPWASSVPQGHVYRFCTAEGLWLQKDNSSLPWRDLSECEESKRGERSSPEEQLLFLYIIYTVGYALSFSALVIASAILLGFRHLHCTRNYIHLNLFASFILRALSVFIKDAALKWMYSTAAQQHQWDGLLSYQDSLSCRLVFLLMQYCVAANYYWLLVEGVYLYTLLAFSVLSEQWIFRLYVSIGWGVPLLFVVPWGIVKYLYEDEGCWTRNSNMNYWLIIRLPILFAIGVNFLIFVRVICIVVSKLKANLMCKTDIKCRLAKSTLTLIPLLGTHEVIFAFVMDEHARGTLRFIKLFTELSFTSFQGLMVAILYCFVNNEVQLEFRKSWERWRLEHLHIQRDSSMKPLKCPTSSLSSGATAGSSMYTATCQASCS
GLP-1R inv ag – inverse agonists of human GLP-1 receptor. 410,000 tested, 1.6% active. HEK293 GLP-1R CRE-luciferase, luminescence, 24 h; GLP-1R form is constitutively active. P43220. Potency, µM (titrated, usually from 38.3 µM), inactives show at the top dose activity change, negative = inhibition, hits mostly inhibitors; further: potency means the concentration at half of the fitted maximal effect; on the % scale 0 is the no-effect control and ±100 the full control effect; nearly all actives have a fitted effect of over 55% in size
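Constitutively active GLP-1R drives a cAMP-responsive luciferase in stably transfected HEK293 cells; test compounds are added after overnight (12 h) attachment and left 24 hr, and signal loss in luminescence marks inhibition.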
LDHA block – blocks human lactate dehydrogenase A; P00338; purified LDHA, NADH/diaphorase-resazurin fluorescence; hits give low values; activity change, % (values are at about 110 or 230 µM); 480,000 tested, 0.15% active; in the data active means activity change below about -30%; inconclusive means mostly about -25% to -30%;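 further: plate controls were DMSO wells for no effect and wells without enzyme for full effect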
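Human LDH5 at 2 nM final in Tris HCl pH 7.4 with 0.06 mM NADH and 0.2 mM pyruvate, reacted 5 minutes at room temperature. Remaining NADH coupled via diaphorase/resazurin; resorufin fluorescence read at 0 and 20 minutes, normalized to enzyme-free and DMSO wells.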
IDH1 R132H inh – blocks human mutant IDH1 R132H enzyme. O75874. IDH1-R132H enzyme, NADPH consumption, diaphorase/resazurin fluorescence. Potency, µM (titrated, usually from 76.6 µM), inactives show at the top dose activity change, negative = inhibition, hits mostly inhibitors. 390,000 tested, 0.093% active; further: potency means the concentration at half of the fitted maximal effect; on the % scale 0 is the no-effect control and ±100 the full control effect; nearly all actives have a fitted effect of over 65% in size
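IDH1-R132H (0.5 ug/mL) preincubated 30 min with compound, then NADPH (0.016 mM) and alpha-KG (2 mM) added; 80 min at RT, pH 7.5. Remaining NADPH coupled via diaphorase/resazurin to fluorescence (540/590 nm); concentration-response curves normalized to no-enzyme control.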
* = called active by the depositor; [ ] = remark or other dose. Unless noted, the call rests on the fitted dose curve; in most records, active means well fitted curve in the direction sought with a large enough effect; inconclusive means small, poorly fitted or top-dose-only effect, or another doubt; inactive means no such curve, though single readings can be large; an effect the other way counts as inactive or inconclusive.

Results for O=C(Nc1ccc(C(F)(F)F)cc1)c1cc(=O)c2ccccc2o1 ?
LDHA block: 12

What do the screens show for `CC(=O)Nc1cc(C(C)C)c(O)c(C(C)C)c1`?
PTHR1 agonist: -23%[57.5 µM]; GLP1R cytotox: 12%; GLP1R ag: 8%; GLP-1R inv ag: 9%; LDHA block: -2; IDH1 R132H inh: -3%

How did Cc1ccc(-n2ncc(C(=O)Nc3cc(Cl)ccc3Cl)c2C2CCNCC2)cc1 do in these assays?
PTHR1 agonist: -14%; GLP1R cytotox: 0%; GLP1R ag: 0%; GLP-1R inv ag: 7.1µM*; LDHA block: -4; IDH1 R132H inh: 9%

How did O=C(CSc1nnc(-c2c[nH]c3ccccc23)o1)N1CCCC1 do in these assays?
LDHA block: -3

What do the screens show for `CC(=O)N1CCN(c2ccc(NC(=O)COc3ccc(Cl)cc3C)cc2Cl)CC1`?
LDHA block: 5

Results for CCOc1ccccc1NC(=O)NC1CC2CCCC(C1)N2Cc1nnnn1CCc1ccccc1 (stereo unspecified) ?
PTHR1 agonist: inactive; GLP1R cytotox: 9%; GLP1R ag: -4%; GLP-1R inv ag: 10µM*; LDHA block: -9; IDH1 R132H inh: 5%

How did Cc1ccc(SCC(=O)N2c3ccccc3Sc3ccccc32)cc1 do in these assays?
PTHR1 agonist: inactive; GLP1R cytotox: 22%; GLP1R ag: 2%; GLP-1R inv ag: 7.9µM*; LDHA block: -2; IDH1 R132H inh: 6%

Results for COc1ccc(-c2[nH]c3ccccc3c2SCCN)cc1 ?
PTHR1 agonist: -81%; GLP1R cytotox: inconclusive; GLP1R ag: -1%; GLP-1R inv ag: 2µM*; LDHA block: -9; IDH1 R132H inh: -6%

Results for Cc1ccc(NC(=O)N2CCCC(c3nc(-c4ccc(F)cc4)no3)C2)cc1 (stereo unspecified) ?
PTHR1 agonist: -43%; GLP1R cytotox: inconclusive; GLP1R ag: 1%; GLP-1R inv ag: 7.9µM*; LDHA block: -1; IDH1 R132H inh: 8%

How did Cc1ccc(S(=O)(=O)/C(=C/Cl)NC(=O)c2ccccc2)cc1 do in these assays?
PTHR1 agonist: -31%; GLP1R cytotox: 6.3µM*; GLP1R ag: -8%; GLP-1R inv ag: 10µM*; LDHA block: -5; IDH1 R132H inh: 1%

How did CCCSc1nsc(NC(=O)CC)n1 do in these assays?
PTHR1 agonist: -12%; GLP1R cytotox: 4%; GLP1R ag: 4%; GLP-1R inv ag: -15%; LDHA block: -8; IDH1 R132H inh: 8%

Results for Brc1ccc2c(c1)C(C1=NCCN1)c1ccccc1CS2 (stereo unspecified) ?
PTHR1 agonist: 20%; GLP1R cytotox: -6%; GLP1R ag: -3%; GLP-1R inv ag: 1.4µM*; LDHA block: -7; IDH1 R132H inh: 1%

How did Cc1cccc(Oc2c(C(F)(F)F)oc3cc(OCC(=O)OCc4ccccc4)ccc3c2=O)c1 do in these assays?
LDHA block: -18

Results for COc1ccc(F)c(CN2CCCC(CO)(Cc3cccc(Cl)c3)C2)c1 (stereo unspecified) ?
PTHR1 agonist: inactive; GLP1R cytotox: -7%; GLP1R ag: 10%; GLP-1R inv ag: inconclusive; LDHA block: -1; IDH1 R132H inh: 9%

What do the screens show for `COc1ccc(OC)c(NC(=O)Cc2cnc(-n3cccc3)s2)c1`?
LDHA block: 18

What do the screens show for `O=C(NNC(=O)c1ccccc1OCc1ccc(F)cc1)c1ccccc1O`?
PTHR1 agonist: -28%; GLP1R cytotox: -2%; GLP1R ag: -5%; GLP-1R inv ag: inconclusive; LDHA block: -3; IDH1 R132H inh: 34%
